Measured values as given in article PMC7862700, “An all-to-all approach to the identification of sequence-specific readers for epigenetic DNA modifications on cytosine”.

Assays:
Experiment in all cases: DAPPL (digital affinity profiling via proximity ligation, sequencing); 10 mM Tris-HCl pH 7.5, 50 mM NaCl, 1 mM DTT, 4% glycerol, room temperature, 30 min; GST-TFs on glutathione beads, 16-mer random dsDNA library, 0.1% formaldehyde crosslink after washing; high values mean tight binding
FLI1 = target: T1, FLI1 (Homo sapiens, UniProt Q01543 1-452); conditions: protein: recombinant; tags: N-terminal GST; dsDNA, one strand shown
T1 sequence: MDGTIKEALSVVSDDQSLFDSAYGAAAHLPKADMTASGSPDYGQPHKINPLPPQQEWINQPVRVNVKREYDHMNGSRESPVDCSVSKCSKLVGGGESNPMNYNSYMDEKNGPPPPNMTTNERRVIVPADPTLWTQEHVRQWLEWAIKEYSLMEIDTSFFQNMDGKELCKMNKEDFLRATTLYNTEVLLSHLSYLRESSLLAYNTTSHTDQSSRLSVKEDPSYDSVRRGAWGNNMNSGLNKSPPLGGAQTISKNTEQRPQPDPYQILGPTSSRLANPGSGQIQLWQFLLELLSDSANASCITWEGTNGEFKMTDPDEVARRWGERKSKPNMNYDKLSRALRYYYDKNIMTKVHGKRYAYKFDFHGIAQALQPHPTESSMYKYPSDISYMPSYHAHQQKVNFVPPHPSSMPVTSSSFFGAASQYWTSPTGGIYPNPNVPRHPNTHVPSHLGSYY
Summary of the method: (§1)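 Human transcription factors fused to GST were expressed in yeast, captured on glutathione beads, given DNA barcodes and pooled with a GST-only negative control. Pools were incubated with 200 nmole of a 16-mer random double-stranded DNA library in Tris/NaCl/DTT/glycerol buffer at room temperature for 30 min. They were then washed, crosslinked with 0.1% formaldehyde, proximity-ligated (BsaI/T4 ligase, 1 h, 37 °C), PCR-amplified and sequenced on an Illumina NextSeq500. Binding signal is each 6-mer's read frequency for a factor divided by its frequency for the GST control.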

ELK1 = target: T2, ELK1 (Homo sapiens, UniProt P19419 1-428); conditions: protein: recombinant; tags: N-terminal GST; dsDNA, one strand shown
T2 sequence: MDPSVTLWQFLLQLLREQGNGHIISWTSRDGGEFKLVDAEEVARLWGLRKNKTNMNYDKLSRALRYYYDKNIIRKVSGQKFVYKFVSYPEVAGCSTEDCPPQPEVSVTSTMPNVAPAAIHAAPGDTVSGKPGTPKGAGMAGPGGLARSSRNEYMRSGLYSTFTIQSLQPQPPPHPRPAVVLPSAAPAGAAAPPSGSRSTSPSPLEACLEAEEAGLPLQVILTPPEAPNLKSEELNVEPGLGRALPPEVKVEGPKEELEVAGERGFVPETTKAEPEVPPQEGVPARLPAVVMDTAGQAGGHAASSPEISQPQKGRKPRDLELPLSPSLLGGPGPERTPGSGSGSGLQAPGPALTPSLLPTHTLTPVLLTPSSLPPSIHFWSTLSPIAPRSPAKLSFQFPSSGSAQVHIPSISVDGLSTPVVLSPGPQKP
Summary of the method: as §1

GABPA = target: T3, GABPA (Homo sapiens, UniProt Q06546 1-454); conditions: protein: recombinant; tags: N-terminal GST; dsDNA, one strand shown
T3 sequence: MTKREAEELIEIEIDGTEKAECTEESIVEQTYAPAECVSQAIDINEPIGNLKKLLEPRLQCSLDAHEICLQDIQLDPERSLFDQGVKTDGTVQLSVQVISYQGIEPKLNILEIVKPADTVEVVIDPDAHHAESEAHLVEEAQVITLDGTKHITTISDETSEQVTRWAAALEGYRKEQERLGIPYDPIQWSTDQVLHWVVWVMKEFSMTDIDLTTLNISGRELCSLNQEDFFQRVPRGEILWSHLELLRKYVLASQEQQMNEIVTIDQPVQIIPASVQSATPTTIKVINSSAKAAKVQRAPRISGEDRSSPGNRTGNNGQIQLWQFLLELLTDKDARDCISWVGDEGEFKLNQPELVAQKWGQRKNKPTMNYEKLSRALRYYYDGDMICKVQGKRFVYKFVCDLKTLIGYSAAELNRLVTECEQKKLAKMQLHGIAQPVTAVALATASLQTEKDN
Summary of the method: as §1

ERG = target: T4, ERG (Homo sapiens, UniProt P11308 1-479); conditions: protein: recombinant; tags: N-terminal GST; dsDNA, one strand shown
T4 sequence: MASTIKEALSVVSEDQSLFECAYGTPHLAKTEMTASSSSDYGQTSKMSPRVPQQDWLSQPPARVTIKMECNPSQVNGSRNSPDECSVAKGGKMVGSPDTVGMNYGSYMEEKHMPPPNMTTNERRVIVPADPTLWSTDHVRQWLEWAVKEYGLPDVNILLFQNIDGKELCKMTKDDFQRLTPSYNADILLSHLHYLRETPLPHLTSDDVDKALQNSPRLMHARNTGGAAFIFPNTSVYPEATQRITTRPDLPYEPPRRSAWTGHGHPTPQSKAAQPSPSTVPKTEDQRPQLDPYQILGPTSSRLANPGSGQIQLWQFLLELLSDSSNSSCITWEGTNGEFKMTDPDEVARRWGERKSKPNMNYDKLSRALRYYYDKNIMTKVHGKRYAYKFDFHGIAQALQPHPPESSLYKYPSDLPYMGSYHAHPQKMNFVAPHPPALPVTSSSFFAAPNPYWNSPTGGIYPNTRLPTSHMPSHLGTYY
Summary of the method: as §1

ELF1 = ELF1 (Homo sapiens, UniProt P32519 1-619); conditions: protein: recombinant; tags: N-terminal GST; dsDNA, one strand shown
Chain of ELF1 (P32519 whole entry): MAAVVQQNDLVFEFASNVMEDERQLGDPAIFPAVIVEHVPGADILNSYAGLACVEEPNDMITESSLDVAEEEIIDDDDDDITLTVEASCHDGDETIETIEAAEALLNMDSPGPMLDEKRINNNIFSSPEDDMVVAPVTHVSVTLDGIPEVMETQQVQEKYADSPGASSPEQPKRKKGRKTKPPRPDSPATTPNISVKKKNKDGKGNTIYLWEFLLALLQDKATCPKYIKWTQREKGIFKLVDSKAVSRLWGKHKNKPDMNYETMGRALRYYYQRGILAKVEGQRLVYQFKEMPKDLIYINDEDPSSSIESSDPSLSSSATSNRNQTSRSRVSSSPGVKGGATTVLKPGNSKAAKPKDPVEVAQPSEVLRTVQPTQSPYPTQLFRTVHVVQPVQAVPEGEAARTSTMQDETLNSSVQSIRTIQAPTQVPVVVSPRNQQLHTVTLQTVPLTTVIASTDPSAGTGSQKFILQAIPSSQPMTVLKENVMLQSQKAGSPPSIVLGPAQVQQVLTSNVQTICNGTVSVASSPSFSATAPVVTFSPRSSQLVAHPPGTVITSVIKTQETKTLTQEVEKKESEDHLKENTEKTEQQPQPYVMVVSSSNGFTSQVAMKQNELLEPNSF
Summary of the method: as §1

EHF = target: T5, EHF (Homo sapiens, UniProt Q9NZC4 1-300); conditions: protein: recombinant; tags: N-terminal GST; dsDNA, one strand shown
T5 sequence: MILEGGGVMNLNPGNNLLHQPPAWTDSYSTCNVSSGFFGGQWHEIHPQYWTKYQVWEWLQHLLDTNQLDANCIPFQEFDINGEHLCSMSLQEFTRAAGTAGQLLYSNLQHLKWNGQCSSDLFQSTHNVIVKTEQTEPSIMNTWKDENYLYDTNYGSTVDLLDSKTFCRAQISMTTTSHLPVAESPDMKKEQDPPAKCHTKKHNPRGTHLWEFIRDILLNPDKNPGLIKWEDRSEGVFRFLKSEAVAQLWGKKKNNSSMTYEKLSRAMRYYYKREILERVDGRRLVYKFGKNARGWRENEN
Summary of the method: as §1

SPI1 = SPI1 (Homo sapiens, UniProt P17947 1-270); conditions: protein: recombinant; tags: N-terminal GST; dsDNA, one strand shown
Summary of the method: as §1

SPIB = SPIB (Homo sapiens, UniProt Q01892 1-262); conditions: protein: recombinant; tags: N-terminal GST; dsDNA, one strand shown
Chain of SPIB (Q01892 whole entry): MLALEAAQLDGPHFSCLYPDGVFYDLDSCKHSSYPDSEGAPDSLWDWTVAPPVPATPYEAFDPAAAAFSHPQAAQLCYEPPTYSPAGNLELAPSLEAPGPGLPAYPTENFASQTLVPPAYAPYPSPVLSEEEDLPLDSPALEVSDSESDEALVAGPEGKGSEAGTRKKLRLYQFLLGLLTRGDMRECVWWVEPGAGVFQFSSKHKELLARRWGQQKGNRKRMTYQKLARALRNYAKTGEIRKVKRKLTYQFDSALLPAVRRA
Summary of the method: as §1

ELK3 = target: T6, ELK3 (Homo sapiens, UniProt P41970 1-407); conditions: protein: recombinant; tags: N-terminal GST; dsDNA, one strand shown
T6 sequence: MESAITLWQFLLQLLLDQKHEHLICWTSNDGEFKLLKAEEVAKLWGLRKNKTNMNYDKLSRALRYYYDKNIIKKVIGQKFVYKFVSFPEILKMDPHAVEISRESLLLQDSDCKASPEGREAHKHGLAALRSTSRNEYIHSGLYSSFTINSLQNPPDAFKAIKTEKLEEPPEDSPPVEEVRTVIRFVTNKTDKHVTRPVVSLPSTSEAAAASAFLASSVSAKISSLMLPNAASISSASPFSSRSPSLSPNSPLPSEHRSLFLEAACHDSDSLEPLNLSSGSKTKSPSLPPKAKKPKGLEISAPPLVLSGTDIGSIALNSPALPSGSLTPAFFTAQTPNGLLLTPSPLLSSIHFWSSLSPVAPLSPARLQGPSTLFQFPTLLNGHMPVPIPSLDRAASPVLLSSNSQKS
Summary of the method: as §1

FEV = target: T7, FEV (Homo sapiens, UniProt Q99581 1-238); conditions: protein: recombinant; tags: N-terminal GST; dsDNA, one strand shown
T7 sequence: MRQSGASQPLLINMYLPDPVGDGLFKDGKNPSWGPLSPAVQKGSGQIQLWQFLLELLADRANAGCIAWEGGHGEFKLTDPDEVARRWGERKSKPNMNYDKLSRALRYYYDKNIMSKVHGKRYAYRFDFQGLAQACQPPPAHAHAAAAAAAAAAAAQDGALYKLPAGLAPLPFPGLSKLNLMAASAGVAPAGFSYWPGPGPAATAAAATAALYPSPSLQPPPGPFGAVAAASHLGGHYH
Summary of the method: as §1

ETV5 = ETV5 (Homo sapiens, UniProt P41161 1-510); conditions: protein: recombinant; tags: N-terminal GST; dsDNA, one strand shown
Chain of ETV5 (P41161 whole entry): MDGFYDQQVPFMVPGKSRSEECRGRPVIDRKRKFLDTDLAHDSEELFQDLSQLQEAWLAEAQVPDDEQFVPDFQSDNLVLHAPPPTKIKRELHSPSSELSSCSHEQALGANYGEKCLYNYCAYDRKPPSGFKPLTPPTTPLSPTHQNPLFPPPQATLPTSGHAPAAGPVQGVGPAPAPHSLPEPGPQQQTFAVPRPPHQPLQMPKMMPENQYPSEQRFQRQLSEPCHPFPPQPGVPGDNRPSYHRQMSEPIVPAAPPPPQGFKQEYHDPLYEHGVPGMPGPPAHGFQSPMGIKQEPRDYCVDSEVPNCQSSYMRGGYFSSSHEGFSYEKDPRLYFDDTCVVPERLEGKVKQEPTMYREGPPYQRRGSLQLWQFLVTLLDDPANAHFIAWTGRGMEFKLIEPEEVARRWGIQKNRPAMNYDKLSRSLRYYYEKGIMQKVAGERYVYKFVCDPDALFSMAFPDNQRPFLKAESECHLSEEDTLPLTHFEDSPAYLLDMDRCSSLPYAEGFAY
Summary of the method: as §1

HSF1 = HSF1 (Homo sapiens, UniProt Q00613 1-529); conditions: protein: recombinant; tags: N-terminal GST; chain copies: 3; dsDNA, one strand shown
Chain of HSF1 (Q00613 whole entry): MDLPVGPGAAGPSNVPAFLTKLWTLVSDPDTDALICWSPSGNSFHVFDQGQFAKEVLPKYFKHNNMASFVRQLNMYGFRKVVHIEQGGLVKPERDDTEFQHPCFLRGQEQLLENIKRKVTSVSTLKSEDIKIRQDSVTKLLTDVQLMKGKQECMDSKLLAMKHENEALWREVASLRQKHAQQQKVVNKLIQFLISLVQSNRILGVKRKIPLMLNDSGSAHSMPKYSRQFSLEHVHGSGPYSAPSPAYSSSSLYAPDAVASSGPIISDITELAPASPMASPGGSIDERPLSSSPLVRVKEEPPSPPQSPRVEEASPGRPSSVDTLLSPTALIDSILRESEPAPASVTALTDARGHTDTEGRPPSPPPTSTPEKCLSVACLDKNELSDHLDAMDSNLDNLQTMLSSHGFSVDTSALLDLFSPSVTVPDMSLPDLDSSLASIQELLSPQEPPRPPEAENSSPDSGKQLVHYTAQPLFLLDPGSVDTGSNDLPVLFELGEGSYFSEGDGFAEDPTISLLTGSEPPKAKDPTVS
Summary of the method: as §1

SPIC = target: T8, SPIC (Homo sapiens, UniProt Q8N5J4 1-248); conditions: protein: recombinant; tags: N-terminal GST; dsDNA, one strand shown
T8 sequence: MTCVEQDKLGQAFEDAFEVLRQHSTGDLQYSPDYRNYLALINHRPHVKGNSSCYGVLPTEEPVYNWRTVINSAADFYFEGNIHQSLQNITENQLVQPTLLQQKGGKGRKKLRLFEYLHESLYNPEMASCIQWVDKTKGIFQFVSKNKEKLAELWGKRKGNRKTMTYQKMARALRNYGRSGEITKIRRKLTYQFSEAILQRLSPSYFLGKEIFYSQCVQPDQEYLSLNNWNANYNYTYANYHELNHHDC
Summary of the method: as §1

ELF4 = ELF4 (Homo sapiens, UniProt Q99607 1-663); conditions: protein: recombinant; tags: N-terminal GST; dsDNA, one strand shown
Chain of ELF4 (Q99607 whole entry): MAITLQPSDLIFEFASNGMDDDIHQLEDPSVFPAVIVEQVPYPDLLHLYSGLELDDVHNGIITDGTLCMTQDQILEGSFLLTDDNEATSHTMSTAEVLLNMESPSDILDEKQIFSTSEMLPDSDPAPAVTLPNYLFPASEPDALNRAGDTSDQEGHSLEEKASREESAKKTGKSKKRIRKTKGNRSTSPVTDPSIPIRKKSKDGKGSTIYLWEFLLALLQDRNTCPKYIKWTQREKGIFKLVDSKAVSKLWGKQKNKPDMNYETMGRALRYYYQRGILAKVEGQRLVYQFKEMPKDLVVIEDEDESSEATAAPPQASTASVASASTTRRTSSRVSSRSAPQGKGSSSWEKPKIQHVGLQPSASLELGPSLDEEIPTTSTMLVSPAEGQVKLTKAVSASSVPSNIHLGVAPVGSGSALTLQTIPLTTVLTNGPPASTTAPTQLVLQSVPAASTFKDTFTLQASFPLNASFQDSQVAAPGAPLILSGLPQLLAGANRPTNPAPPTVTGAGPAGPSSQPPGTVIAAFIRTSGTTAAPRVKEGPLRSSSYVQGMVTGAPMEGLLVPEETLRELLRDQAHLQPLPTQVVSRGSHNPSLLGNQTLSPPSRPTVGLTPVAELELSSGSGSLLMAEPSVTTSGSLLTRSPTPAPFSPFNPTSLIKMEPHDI
Summary of the method: as §1

ELK4 = target: T9, ELK4 (Homo sapiens, UniProt P28324-2 1-405); conditions: protein: recombinant; tags: N-terminal GST; dsDNA, one strand shown
T9 sequence: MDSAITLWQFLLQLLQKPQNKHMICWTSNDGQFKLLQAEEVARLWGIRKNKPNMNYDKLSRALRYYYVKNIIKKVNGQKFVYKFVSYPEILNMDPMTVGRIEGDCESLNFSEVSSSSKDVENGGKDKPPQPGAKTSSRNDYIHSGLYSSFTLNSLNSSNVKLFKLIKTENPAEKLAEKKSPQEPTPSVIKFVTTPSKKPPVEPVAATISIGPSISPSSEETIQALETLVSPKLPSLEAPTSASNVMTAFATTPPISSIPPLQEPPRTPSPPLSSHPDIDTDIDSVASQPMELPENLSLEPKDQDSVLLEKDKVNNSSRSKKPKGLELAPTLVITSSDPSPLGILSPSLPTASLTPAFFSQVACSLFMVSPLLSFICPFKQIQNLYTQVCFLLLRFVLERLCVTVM
Summary of the method: as §1

ETV2 = target: T10, ETV2 (Homo sapiens, UniProt O00321 1-342); conditions: protein: recombinant; tags: N-terminal GST; dsDNA, one strand shown
T10 sequence: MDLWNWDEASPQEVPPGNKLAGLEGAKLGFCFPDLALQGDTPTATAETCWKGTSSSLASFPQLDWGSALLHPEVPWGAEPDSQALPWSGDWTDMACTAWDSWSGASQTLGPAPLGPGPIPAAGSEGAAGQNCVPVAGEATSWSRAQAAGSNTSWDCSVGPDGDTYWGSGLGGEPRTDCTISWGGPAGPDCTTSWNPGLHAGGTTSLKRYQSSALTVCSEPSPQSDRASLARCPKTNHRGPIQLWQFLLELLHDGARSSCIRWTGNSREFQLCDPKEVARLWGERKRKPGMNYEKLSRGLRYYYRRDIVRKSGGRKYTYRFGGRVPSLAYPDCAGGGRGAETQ
Summary of the method: as §1

ELF3 = target: T11, ELF3 (Homo sapiens, UniProt P78545 1-371); conditions: protein: recombinant; tags: N-terminal GST; dsDNA, one strand shown
T11 sequence: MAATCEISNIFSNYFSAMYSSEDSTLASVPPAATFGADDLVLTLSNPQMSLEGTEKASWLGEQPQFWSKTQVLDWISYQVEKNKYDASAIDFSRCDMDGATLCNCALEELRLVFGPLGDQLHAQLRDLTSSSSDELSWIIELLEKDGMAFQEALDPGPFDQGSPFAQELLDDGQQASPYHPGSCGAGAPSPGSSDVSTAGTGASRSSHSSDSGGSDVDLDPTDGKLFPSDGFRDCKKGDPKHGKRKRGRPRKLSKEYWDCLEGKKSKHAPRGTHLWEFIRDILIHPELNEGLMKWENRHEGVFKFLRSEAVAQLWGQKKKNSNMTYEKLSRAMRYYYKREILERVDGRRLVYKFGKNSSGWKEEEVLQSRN
Summary of the method: as §1

CRX = CRX (Homo sapiens, UniProt O43186 1-299); conditions: protein: recombinant; tags: N-terminal GST; dsDNA, one strand shown
Chain of CRX (O43186 whole entry): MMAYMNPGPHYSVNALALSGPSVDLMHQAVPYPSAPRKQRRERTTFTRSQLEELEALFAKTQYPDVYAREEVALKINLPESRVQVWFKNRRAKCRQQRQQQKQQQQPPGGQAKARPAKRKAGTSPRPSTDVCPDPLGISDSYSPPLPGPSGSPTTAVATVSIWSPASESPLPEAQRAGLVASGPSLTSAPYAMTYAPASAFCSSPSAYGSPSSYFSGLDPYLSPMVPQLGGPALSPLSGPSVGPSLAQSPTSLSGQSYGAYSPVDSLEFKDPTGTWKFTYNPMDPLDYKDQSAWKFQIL
Summary of the method: as §1

ETV1 = ETV1 (Homo sapiens, UniProt P50549 1-477); conditions: protein: recombinant; tags: N-terminal GST; dsDNA, one strand shown
Chain of ETV1 (P50549 whole entry): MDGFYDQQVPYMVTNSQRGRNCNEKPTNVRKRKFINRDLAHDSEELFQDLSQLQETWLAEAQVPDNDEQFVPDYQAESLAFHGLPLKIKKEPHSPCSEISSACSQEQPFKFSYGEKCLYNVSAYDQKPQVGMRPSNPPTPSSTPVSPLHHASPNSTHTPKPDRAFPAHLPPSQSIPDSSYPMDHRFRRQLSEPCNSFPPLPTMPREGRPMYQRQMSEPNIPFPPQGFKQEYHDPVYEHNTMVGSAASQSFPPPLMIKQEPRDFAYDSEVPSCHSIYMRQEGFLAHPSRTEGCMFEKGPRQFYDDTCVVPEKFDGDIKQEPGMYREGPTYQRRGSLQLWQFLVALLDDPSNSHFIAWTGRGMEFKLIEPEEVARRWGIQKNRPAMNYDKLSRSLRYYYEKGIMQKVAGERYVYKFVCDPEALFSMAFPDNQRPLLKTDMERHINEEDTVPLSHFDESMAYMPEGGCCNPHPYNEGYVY
Summary of the method: as §1

With CACAAG the binding signal (FLI1) was 1.2 fold enrichment (6-mer frequency, TF over GST control), the binding signal (ELK1) was 1.17 fold enrichment (6-mer frequency, TF over GST control) and the binding signal (GABPA) was 1.15 fold enrichment (6-mer frequency, TF over GST control). For the same sequence, the binding signal (ERG) was 1.09 fold enrichment (6-mer frequency, TF over GST control), the binding signal (ELF1) was 1.18 fold enrichment (6-mer frequency, TF over GST control) and the binding signal (EHF) was 1.14 fold enrichment (6-mer frequency, TF over GST control). The binding signal (SPI1) was 1.12 fold enrichment (6-mer frequency, TF over GST control), the binding signal (SPIB) was 1.13 fold enrichment (6-mer frequency, TF over GST control) and the binding signal (ELK3) was 1.16 fold enrichment (6-mer frequency, TF over GST control). The binding signal (FEV) was 1.08 fold enrichment (6-mer frequency, TF over GST control), the binding signal (ETV5) was 1.13 fold enrichment (6-mer frequency, TF over GST control) and the binding signal (HSF1) was 1.06 fold enrichment (6-mer frequency, TF over GST control). For the same sequence, the binding signal (SPIC) was 1.09 fold enrichment (6-mer frequency, TF over GST control), the binding signal (ELF4) was 1.2 fold enrichment (6-mer frequency, TF over GST control) and the binding signal (ELK4) was 1.07 fold enrichment (6-mer frequency, TF over GST control). The binding signal (ETV2) was 1.11 fold enrichment (6-mer frequency, TF over GST control), the binding signal (ELF3) was 1.17 fold enrichment (6-mer frequency, TF over GST control) and the binding signal (CRX) was 1.01 fold enrichment (6-mer frequency, TF over GST control). The binding signal (ETV1) was 1.18 fold enrichment (6-mer frequency, TF over GST control).
